The values below come from PubChem BioAssay (NCI).

This is part of a sample that, as a whole, favours compounds with a hit. Of some 83,000 tested, about 20% had one in any assay.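 Assay: single dose, 48 h. Readout: percent growth (0 = no net growth; negative = cell death). Active: <10.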 A number with no mark means an inactive call. The source made the active and inactive calls.

The experiment concerns UO-31 renal. Nature of the experiment: NCI-60 one-dose screen, 48 h (100 = growth as untreated, 0 = no growth, -100 = all killed). Conditions: 10 µM unless noted. Here is the method:
Growth inhibition of the UO-31 human tumor cell line is measured as a screen for anti-cancer activity. Cells are grown in 96 well plates and exposed to the test compound for 48 hours. Compounds are tested at a single concentration, which is 10^-5 M for most compounds. The reported endpoint is percent growth (GI% or GIPRCNT), where numbers from 0 - 100% represent growth inhibition, and numbers from -100% - 0 represent cell death. For example, a value of 40 represents 60% growth inhibition. A value of 0 means no net growth occurred over the course of the experiment. A value of -40 indicates 40% of cells at the beginning of the experiment died by the end of the experiment. A value of -100 means all cells are dead at the end of the experiment.
NCI-60 Human Tumor Cell Lines Screen was performed using the standard one-dose NCI protocol, which is described in more detail at https://dtp.cancer.gov/discovery_development/nci-60/default.htm.
Compounds with GIPRCNT values below 10 were considered active. Activity score was based on GIPRCNT using the following formula: […]
Score is 0 for GIPRCNT values of 100 or above, 50 for GIPRCNT values of 0, and 100 for GIPRCNT values of -100.
For `COc1ccc(Nc2ccc([N+](=O)[O-])cc2[N+](=O)[O-])cc1CN(CCCl)CCCl`, the growth is 31.4%. For the compound `CC1(C)N=C(N)N=C(N)N1c1ccc(OCCCNC(=O)Nc2ccc(S(=O)(=O)F)cc2)c(Cl)c1`, the growth was 83.6%. The figure for `Cc1ccc(Nc2nc3c(s2)C2=CC[C@@H]4[C@H](CC[C@]5(C)C(=O)CC[C@@H]45)[C@@]2(C)CC3)cc1` is 48.3%; for `Clc1cccc(N2COOC3(OOC2)C2CC4CC(C2)CC3C4)c1` it is -89.6% (active); for `Cn1cc(C2=C(c3cn(C4CCN(Cc5ccccn5)CC4)c4ccccc34)C(=O)NC2=O)c2ccccc21` it is 48.4%. The figure for `CCn1c2ccccc2c2cc(C(=O)c3ccc(C)c4ccccc34)ccc21` is 30.5%. Regarding `[Cl][Hg][n]1c(-c2ccco2)nc2ccccc21`, the growth is 103%. Take `O=C(CCCC1CCCCC1)OCC(Cl)(Cl)Cl`: the growth was 91.1%. The figure for `COC(=O)[C@@H](C)C[C@H](Cc1ccccc1)NC(=O)c1csc([C@@H](C[C@H](C(C)C)N(C)C(=O)C2(NC(=O)[C@H]3CCCCN3C)CCC2)OC(C)=O)n1` is 43.3%.

`O=C([O][Hg][CH2]C1OCCOC1[CH2][Hg][O]C(=O)c1ccccc1)c1ccccc1` (stereo not given): the growth is -94.8% (active). As for `COC(=O)[C@@H](C)C[C@H](Cc1ccccc1)NC(=O)c1nc([C@@H](C[C@H](C(C)C)N(C)C(=O)[C@@H](NC(=O)[C@H]2CCCCN2C)C(C)C)OC(C)=O)sc1C`, the growth was 44.5%. The figure for `CC[C@@H]1[C@@H](C)O[C@@](O)([C@@H](C)[C@H](O)[C@H](C)[C@H]2OC(=O)/C=C/C=C/[C@H](C)[C@@H]([C@@H](C)[C@@H](O)[C@H](C)[C@@]3(O)C[C@@H](O[C@H]4C[C@@H](O)[C@H](O)C(C)O4)[C@H](CC)[C@@H](C)O3)OC(=O)/C=C/C=C/[C@@H]2C)C[C@H]1O[C@@H]1C[C@@H](O)[C@H](O)C(C)O1` (stereo not given in full) is -97% (active); for `C1CCC([PH+](C2CCCCC2)C2CCCCC2[PH+](C2CCCCC2)C2CCCCC2)CC1.[Au].[CH-]1CCCCC1CC1CCCC[N-]1` (stereo not given) it is -81.4% (active). For the compound `COC(=O)[C@@H](C)C[C@H](Cc1ccccc1)NC(=O)c1csc([C@@H](C[C@H](C(C)C)N(C)C(=O)[C@@H](NC(=O)[C@H]2CCCCN2C)C2CC2)OC(C)=O)n1`, the growth was 39%. For the compound `CC(=O)O[C@H]1CC[C@]2(C)[C@H]3CC[C@]4(C)[C@@H](OC(C)=O)CC[C@H]4[C@@H]3[C@@H](C)[C@]2(O)C1`, the growth is 88.7%. For the compound `CC(C)OC(=O)[C@H](C)NP(=O)(Oc1ccccc1)C1CCCN(O)C1=O` (stereo not given in full), the growth was 86.2%. The figure for `O=P1(NCCCl)OCCCN1CCCl` (stereo not given) is 87.5%; for `COc1cccc2c1c(C(=O)C(=O)Nc1cc(C)no1)cn2Cc1ccc(F)cc1` it is 57.5%; for `CCOP(=O)(Cc1ccc(C#N)cc1)OCC` it is 99.2%. Consider `CC(CO)NC1CCCCC1` (stereo not given), for which the growth was 86.8%. The figure for `O=c1[nH]c2ccc([N+](=O)[O-])cc2c(=O)o1` is 90.7%; for `CCC(CC)CC1(C)CC2(C)CCOC2OO1` (stereo not given) it is 88.8%; for `O=C1C2C(C(=O)[N]1[Hg][c]1ccccc1)C1(Cl)C(Cl)=C(Cl)C2(Cl)C1(Cl)Cl` (stereo not given) it is -77.1% (active).

As to `CCCOC(=O)N[C@H]1CCc2c(Br)c(OC)c(OC)c(OC)c2-c2ccc(SC)c(=O)cc21`, the growth was 20.7%. With `CCOC(=O)[C@@H](C)C[C@H](Cc1ccccc1)NC(=O)c1csc([C@@H](C[C@H](C(C)C)N(C)C(=O)[C@@H](NC(=O)[C@H]2C[C@H](O)CCN2C)C(C)C)OC(C)=O)n1`, the growth is 36.1%.

In the case of `N#CC1(C#N)C(c2ccc(N(CCCl)CCCl)cc2)OC23CCCCC2C1(C#N)C(=N)O3` (stereo not given), the growth was 72.1%. The figure for `O=C(CC1(O)C(=O)N(Cc2ccccc2)c2ccc(F)cc21)c1ccc(C(=O)NCC2CCC3(CC2)OOC2(CCCCC2)OO3)cc1` (stereo not given) is -76.3% (active). The figure for `COC(=O)N[C@H]1CCc2c(Br)c(OC)c(OC)c(OC)c2-c2ccc(SC)c(=O)cc21` is 18.2%; for `COC(=O)C1CCC(NC(=O)c2csc([C@@H](C[C@H](C(C)C)N(C)C(=O)[C@@H](NC(=O)[C@H]3CCCCN3C)C(C)C)OC(C)=O)n2)CC1` (stereo not given in full) it is 60.8%; for `ClCCN(CCCl)c1ccc(/C=N/Nc2ncnc3nc[nH]c23)cc1` it is 54.2%.

As for `COC(=O)[C@@H](C)C[C@H](Cc1ccccc1)NC(=O)c1csc([C@@H](C[C@H](C(C)C)N(C)C(=O)[C@@H](NC(=O)CN(C)C)C2CC2)OC(C)=O)n1`, the growth is 41.6%.

Turning to `Fc1cccc(NCOOC2(OOCNc3cccc(F)c3)CCCCC2)c1`, the growth was -58.2% (active).

With `CC[C@H](C)[C@H](NC(=O)c1nccn1C)C(=O)N(C)[C@H](C[C@@H](OC(C)=O)c1nc(C(=O)N[C@@H](Cc2ccccc2)C[C@H](C)C(=O)OC)cs1)C(C)C`, the growth is 47.3%. Regarding `Cc1ccc(S(=O)(=O)C(Cl)(Cl)Cl)cc1`, the growth was 97.3%.

For `CCC1(C)CC(CCNCc2ccccc2O)(c2ccc(C)cc2)CCO1` (stereo not given), the growth was 101%. Regarding `COc1ccc(/C=C\c2cc(OC)c(OC)c(OC)c2)cc1NS(=O)(=O)c1ccc(Cl)cc1`, the growth is 55.1%. The figure for `COC(=O)[C@@H](C)C[C@H](Cc1ccccc1)NC(=O)c1csc([C@@H](C[C@H](C(C)C)N(C)C(=O)[C@@H](NC(=O)[C@H]2CCCCN2C)C(C)C)OC(C)=O)n1` is 42%; for `C=C1[C@@H](C)[C@H]2[C@H](Cc3ccccc3)NC(=O)[C@]23[C@@H](O)/C=C/[C@@](C)(O)C(=O)[C@@H](C)C/C=C/[C@H]3[C@@H]1O` it is 31.6%; for `CN[C@@]1(c2ccccc2Cl)CCCC[C@@H]1NCC1CCCO1` (stereo not given in full) it is 86.4%. On to `O=C1CCC2(O)[C@@H]3Cc4ccc(O)c5c4[C@]2(CCN3Cc2ccoc2)C1O5` (stereo not given in full), for which the growth is 78.8%.
